# Experimental data: the supplement of paper PMC4466140
# Experiments:
# Test in all cases: SPOT peptide array binding signal intensity (averaged, normalized) (arbitrary units (background-subtracted, floor 0; scale differs between SH3 domains)); higher = stronger binding of the SH3 domain to the peptide
# AgAbp1 = molecular target: AgAbp1
# Procedure, shortened: (§1)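 GST-SH3 fusions from four yeast species, purified on glutathione Sepharose, were incubated at 10 μg/ml overnight at 4°C on membranes of synthetic 15-mer peptides in which cysteines were replaced with serines. Binding signal is the normalized, background-subtracted spot intensity averaged over replicates, in domain-specific arbitrary units.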
# AgBbc1 = molecular target: AgBbc1
# Procedure, shortened: as §1
# AgBem1-D1 = molecular target: AgBem1-D1
# Procedure, shortened: as §1
# AgBzz1-D1 = molecular target: AgBzz1-D1
# Procedure, shortened: as §1
# AgBzz1-D2 = molecular target: AgBzz1-D2
# Procedure, shortened: as §1
# AgCyk3 = molecular target: AgCyk3
# Procedure, shortened: as §1
# AgFus1 = molecular target: AgFus1
# Procedure, shortened: as §1
# AgHof1 = molecular target: AgHof1
# Procedure, shortened: as §1
# AgHse1 = molecular target: AgHse1
# Procedure, shortened: as §1
# AgLsb1 = molecular target: AgLsb1
# Procedure, shortened: as §1
# AgLsb4 = molecular target: AgLsb4
# Procedure, shortened: as §1
# AgMyo5 = molecular target: AgMyo5
# Procedure, shortened: as §1
# AgNbp2 = molecular target: AgNbp2
# Procedure, shortened: as §1
# AgRvs167 = molecular target: AgRvs167
# Procedure, shortened: as §1
# AgSho1 = molecular target: AgSho1
# Procedure, shortened: as §1
# AgSla1-D1-D2 = molecular target: AgSla1-D1-D2
# Procedure, shortened: as §1
# AgSla1-D3 = molecular target: AgSla1-D3
# Procedure, shortened: as §1
# CaAbp1-D1 = molecular target: CaAbp1-D1
# Procedure, shortened: as §1
# CaAbp1-D2 = molecular target: CaAbp1-D2
# Procedure, shortened: as §1
# CaBbc1 = molecular target: CaBbc1
# Procedure, shortened: as §1
# CaBem1-D1 = molecular target: CaBem1-D1
# Procedure, shortened: as §1
# CaBzz1-D1 = molecular target: CaBzz1-D1
# Procedure, shortened: as §1
# CaBzz1-D2 = molecular target: CaBzz1-D2
# Procedure, shortened: as §1
# CaCyk3 = molecular target: CaCyk3
# Procedure, shortened: as §1
# CaFus1 = molecular target: CaFus1
# Procedure, shortened: as §1
# CaHof1 = molecular target: CaHof1
# Procedure, shortened: as §1
# CaHse1 = molecular target: CaHse1
# Procedure, shortened: as §1
# CaLsb1 = molecular target: CaLsb1
# Procedure, shortened: as §1
# CaLsb4 = molecular target: CaLsb4
# Procedure, shortened: as §1
# CaMyo5 = molecular target: CaMyo5
# Procedure, shortened: as §1
# CaNbp2 = molecular target: CaNbp2
# Procedure, shortened: as §1
# CaRvs167 = molecular target: CaRvs167
# Procedure, shortened: as §1
# CaRvs167-3 = molecular target: CaRvs167-3
# Procedure, shortened: as §1
# CaSho1 = molecular target: CaSho1
# Procedure, shortened: as §1
# CaSla1-D1-D2 = molecular target: CaSla1-D1-D2
# Procedure, shortened: as §1
# CaSla1-D3 = molecular target: CaSla1-D3
# Procedure, shortened: as §1
# ScAbp1 = molecular target: ScAbp1
# Procedure, shortened: as §1
# ScBbc1 = molecular target: ScBbc1
# Procedure, shortened: as §1
# ScBem1-D1 = molecular target: ScBem1-D1
# Procedure, shortened: as §1
# ScBzz1-D1 = molecular target: ScBzz1-D1
# Procedure, shortened: as §1
# ScBzz1-D2 = molecular target: ScBzz1-D2
# Procedure, shortened: as §1
# ScCyk3 = molecular target: ScCyk3
# Procedure, shortened: as §1
# ScFus1 = molecular target: ScFus1
# Procedure, shortened: as §1
# ScHof1 = molecular target: ScHof1
# Procedure, shortened: as §1
# ScHse1 = molecular target: ScHse1
# Procedure, shortened: as §1
# ScLsb1 = molecular target: ScLsb1
# Procedure, shortened: as §1
# ScLsb2 = molecular target: ScLsb2
# Procedure, shortened: as §1
# ScLsb3 = molecular target: ScLsb3
# Procedure, shortened: as §1
# ScLsb4 = molecular target: ScLsb4
# Procedure, shortened: as §1
# ScMyo3 = molecular target: ScMyo3
# Procedure, shortened: as §1
# ScMyo5 = molecular target: ScMyo5
# Procedure, shortened: as §1
# ScNbp2 = molecular target: ScNbp2
# Procedure, shortened: as §1
# ScPex13 = molecular target: ScPex13
# Procedure, shortened: as §1
# ScRvs167 = molecular target: ScRvs167
# Procedure, shortened: as §1
# ScSho1 = molecular target: ScSho1
# Procedure, shortened: as §1
# ScSla1-D1-D2 = molecular target: ScSla1-D1-D2
# Procedure, shortened: as §1
# ScSla1-D3 = molecular target: ScSla1-D3
# Procedure, shortened: as §1
# SpAbp1-D1 = molecular target: SpAbp1-D1
# Procedure, shortened: as §1
# SpBbc1 = molecular target: SpBbc1
# Procedure, shortened: as §1
# SpBzz1-D1 = molecular target: SpBzz1-D1
# Procedure, shortened: as §1
# SpBzz1-D2 = molecular target: SpBzz1-D2
# Procedure, shortened: as §1
# SpCyk3 = molecular target: SpCyk3
# Procedure, shortened: as §1
# SpHof1 = molecular target: SpHof1
# Procedure, shortened: as §1
# SpHof1-2 = molecular target: SpHof1-2
# Procedure, shortened: as §1
# SpHof1-3 = molecular target: SpHof1-3
# Procedure, shortened: as §1
# SpHse1 = molecular target: SpHse1
# Procedure, shortened: as §1
# SpLsb1 = molecular target: SpLsb1
# Procedure, shortened: as §1
# SpLsb4 = molecular target: SpLsb4
# Procedure, shortened: as §1
# SpMyo1 = molecular target: SpMyo1
# Procedure, shortened: as §1
# SpNbp2 = molecular target: SpNbp2
# Procedure, shortened: as §1
# SpPex13 = molecular target: SpPex13
# Procedure, shortened: as §1
# SpRvs167 = molecular target: SpRvs167
# Procedure, shortened: as §1
# SpSla1-D1-D2 = molecular target: SpSla1-D1-D2
# Procedure, shortened: as §1
# SpSla1-D3 = molecular target: SpSla1-D3
# Procedure, shortened: as §1
binder,measurement,setting,value
HRRRRVFSIPSLKSI,SPOT peptide array binding signal intensity,AgAbp1,65.5
same,SPOT peptide array binding signal intensity,AgBbc1,88.2
same,SPOT peptide array binding signal intensity,AgBem1-D1,426
same,SPOT peptide array binding signal intensity,AgBzz1-D1,45
same,SPOT peptide array binding signal intensity,AgBzz1-D2,28.5
same,SPOT peptide array binding signal intensity,AgCyk3,18
same,SPOT peptide array binding signal intensity,AgFus1,1100
same,SPOT peptide array binding signal intensity,AgHof1,117
same,SPOT peptide array binding signal intensity,AgHse1,2250
same,SPOT peptide array binding signal intensity,AgLsb1,51.2
same,SPOT peptide array binding signal intensity,AgLsb4,264
same,SPOT peptide array binding signal intensity,AgMyo5,6
same,SPOT peptide array binding signal intensity,AgNbp2,470
same,SPOT peptide array binding signal intensity,AgRvs167,15.8
same,SPOT peptide array binding signal intensity,AgSho1,168
same,SPOT peptide array binding signal intensity,AgSla1-D1-D2,776
same,SPOT peptide array binding signal intensity,AgSla1-D3,11
same,SPOT peptide array binding signal intensity,CaAbp1-D1,703
same,SPOT peptide array binding signal intensity,CaAbp1-D2,734
same,SPOT peptide array binding signal intensity,CaBbc1,198
same,SPOT peptide array binding signal intensity,CaBem1-D1,100
same,SPOT peptide array binding signal intensity,CaBzz1-D1,60
same,SPOT peptide array binding signal intensity,CaBzz1-D2,69
same,SPOT peptide array binding signal intensity,CaCyk3,75
same,SPOT peptide array binding signal intensity,CaFus1,1310
same,SPOT peptide array binding signal intensity,CaHof1,0.5
same,SPOT peptide array binding signal intensity,CaHse1,232
same,SPOT peptide array binding signal intensity,CaLsb1,2.5
same,SPOT peptide array binding signal intensity,CaLsb4,196
same,SPOT peptide array binding signal intensity,CaMyo5,3.5
same,SPOT peptide array binding signal intensity,CaNbp2,887
same,SPOT peptide array binding signal intensity,CaRvs167,103
same,SPOT peptide array binding signal intensity,CaRvs167-3,319
same,SPOT peptide array binding signal intensity,CaSho1,1550
same,SPOT peptide array binding signal intensity,CaSla1-D1-D2,49
same,SPOT peptide array binding signal intensity,CaSla1-D3,29.5
same,SPOT peptide array binding signal intensity,ScAbp1,38
same,SPOT peptide array binding signal intensity,ScBbc1,43.5
same,SPOT peptide array binding signal intensity,ScBem1-D1,76
same,SPOT peptide array binding signal intensity,ScBzz1-D1,21
same,SPOT peptide array binding signal intensity,ScBzz1-D2,51
same,SPOT peptide array binding signal intensity,ScCyk3,238
same,SPOT peptide array binding signal intensity,ScFus1,1620
same,SPOT peptide array binding signal intensity,ScHof1,3
same,SPOT peptide array binding signal intensity,ScHse1,2170
same,SPOT peptide array binding signal intensity,ScLsb1,48.8
same,SPOT peptide array binding signal intensity,ScLsb2,12.5
same,SPOT peptide array binding signal intensity,ScLsb3,780
same,SPOT peptide array binding signal intensity,ScLsb4,44.5
same,SPOT peptide array binding signal intensity,ScMyo3,9.75
same,SPOT peptide array binding signal intensity,ScMyo5,8
same,SPOT peptide array binding signal intensity,ScNbp2,841
same,SPOT peptide array binding signal intensity,ScPex13,≤ 0
same,SPOT peptide array binding signal intensity,ScRvs167,95.5
same,SPOT peptide array binding signal intensity,ScSho1,1320
same,SPOT peptide array binding signal intensity,ScSla1-D1-D2,321
same,SPOT peptide array binding signal intensity,ScSla1-D3,12.8
same,SPOT peptide array binding signal intensity,SpAbp1-D1,293
same,SPOT peptide array binding signal intensity,SpBbc1,12
same,SPOT peptide array binding signal intensity,SpBzz1-D1,122
same,SPOT peptide array binding signal intensity,SpBzz1-D2,0.5
same,SPOT peptide array binding signal intensity,SpCyk3,6
same,SPOT peptide array binding signal intensity,SpHof1,322
same,SPOT peptide array binding signal intensity,SpHof1-2,51.2
same,SPOT peptide array binding signal intensity,SpHof1-3,622
same,SPOT peptide array binding signal intensity,SpHse1,997
same,SPOT peptide array binding signal intensity,SpLsb1,11
same,SPOT peptide array binding signal intensity,SpLsb4,372
same,SPOT peptide array binding signal intensity,SpMyo1,8.25
same,SPOT peptide array binding signal intensity,SpNbp2,1660
same,SPOT peptide array binding signal intensity,SpPex13,21
same,SPOT peptide array binding signal intensity,SpRvs167,55.8
same,SPOT peptide array binding signal intensity,SpSla1-D1-D2,≤ 0
same,SPOT peptide array binding signal intensity,SpSla1-D3,30
